Records with an inconclusive call do not appear. Entries that show only a call come without a potency. Calls of active or inactive are those of the source. Calls follow the shape of the dose curve; as a rule, active = well fitted inhibition curve with a large enough effect; inconclusive = small, poorly fitted or top-dose-only effect; inactive = no such curve, though single readings can be large or run the other way.
system: Zika virus NS2B-NS3 protease (unlinked complex); test: Primary screen GU Rhodamine qHTS for Zika virus inhibitors: Unlinked NS2B-NS3 protease assay (AID 1347159); conditions: Recombinant ZIKV NS2B-NS3 protease, Rhodamine110 substrate fluorescence; series mostly up to 107 µM; also: nearly all actives have a fitted effect of over 60% in size; also: potency is read from the fitted curve at half-maximal effect
Summary of the method: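 A qHTS format was used, with compound concentrations ranging up to 114 microM. Each compound was preincubated with 25 nM NS2B-NS3 protease, and the substrate was then added at 1.5 microM. Curves were fitted with a 4-parameter Hill model.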

| SMILES | Potency | activity change, negative = inhibition |
| --- | --- | --- |
| COC(O)(CC(C)C)C1Oc2cc(C)[nH]c(=O)c2O1 (centres undefined) | inactive |  |
| O=C(OCC1=CC(Cl)C(O)C(OC(=O)c2ccccc2)C1O)c1ccccc1 (centres undefined) | inactive |  |
| CC1(C)CC[C@]2(C(=O)OC3OC(CO)C(O)C(O)C3O)CC[C@]3(C)C(=CCC4[C@@]5(C)C[C@@H](O)[C@H](OC6OC(C(=O)O)C(O)C(O)C6O)C(C)(C)C5CC[C@]43C)[C@@H]2C1 (some centres undefined) | inactive |  |
| COC(=O)C1=COC(OC2OC(CO)C(O)C(O)C2O)C2C(COC(=O)/C=C/c3ccc(O)cc3)C(O)C(O)C12 (centres undefined) | inactive |  |
| C[C@@H]1O[C@@H](OC(=O)Cc2ccccc2)[C@H](O)[C@H](O)[C@H]1O | inactive |  |
| O=C(/C=C/c1ccc(O)cc1)OC[C@H]1O[C@H](O[C@@]2(CO)O[C@@H](CO)[C@H](O)[C@H]2O)[C@H](O)[C@@H](O)[C@@H]1O | inactive |  |
| CCC12CCCN3CCc4c(n(c5ccccc45)C(O)C1)C32 (centres undefined) | inactive |  |
| CC/C=C\[C@H](O)[C@H](O)C1=C(C)C(=O)[C@]2(O1)C(=O)N[C@@](O)(C(=O)c1ccccc1)[C@@H]2O | inactive |  |
| CC(=O)/C=C/C1(O)C(C)=CC(=O)CC1(C)C (centres undefined) | inactive |  |
| CC1(CO)CCCC2(C)C1C(OC(=O)c1ccccc1)CC1C(=O)OCC12O (centres undefined) | inactive |  |
| CC(=O)NC1C(OC2CCC3(C)C(CCC4(C)C3CC=C3C5CC(C)(C)CCC5(C(=O)O)C(O)CC34C)C2(C)C)OC(CO)C(O)C1O (centres undefined) | inactive |  |
| CC(C)=CCc1c(O)cc2oc3cc(C)cc(O)c3c2c1C | 20 µM (active) |  |
| CC(=O)OCC1OC(O[C@H]2CC[C@@]3(C)C(CC[C@]4(C)C3CC=C3[C@@H]5CC(C)(C)CC[C@]5(C(=O)O)CC[C@]34C)[C@]2(C)CO)C(O)C(O)C1OC1OC(C)C(O)C(OC2OCC(O)C(O)C2O)C1O (some centres undefined) | inactive |  |
| COC1OC(=O)C2=C1C1(C)CCCC(C)(C)C1CC2O (centres undefined) | inactive |  |
| Cc1c(C)c(NCC(=O)N(C)C2CCN(Cc3ccc(C(N)=O)cc3)CC2)c(C)c(C)c1N | inactive |  |
| O=C(O)Cc1cn([C@@H]2OC[C@@H](O[C@@H]3O[C@H](CO)[C@@H](O)[C@H](O)[C@H]3O)[C@H](O)[C@H]2O[C@@H]2O[C@H](CO)[C@@H](O)[C@H](O)[C@H]2O)c2ccccc12 | inactive |  |
| CC1=COC(OC2OC(CO)C(O)C(O)C2O)C2C(CO)CC(OC(=O)/C=C/c3ccc(O)cc3)C12 (centres undefined) | inactive |  |
| COC(=O)C1=CO[C@@H](O[C@@H]2O[C@H](CO)[C@@H](O)[C@H](O)[C@H]2O)[C@@H]2[C@@H](CO)[C@@H](O)C(O)[C@H]12 (some centres undefined) | inactive |  |
| O=C(C1OC1/C=C/c1ccc2c(c1)OCO2)N1CCCCC1 (centres undefined) | inactive |  |
| COC(=O)[C@@H](NC(=O)[C@H](CC(C)C)NC(=O)N(Cc1ccccc1)C[C@@H](O)[C@H](Cc1ccccc1)NC(=O)OC(C)(C)C)C(C)C |  | 14.8% [at 19.1 µM] (inactive) |
| Cc1oc2nc3c(c(NC(=O)CN4CCCC4=O)c2c1C)CCCC3 | inactive |  |
| Cc1cc(CO)c(O)c(C(=O)CC2CC(=O)NC(=O)C2)c1 | inactive |  |
| C=C(C(=O)O)[C@@H]1CC[C@@]2(C)CC[C@@H](O)C(=C)C2C1 (some centres undefined) | inactive |  |
| COc1cc(/C=C/C(=O)O[C@@H]2C[C@@](O)(C(=O)O)C[C@@H](O)[C@@H]2O)ccc1O | inactive |  |
| O=C(/C=C/C=C/c1ccc2c(c1)OCO2)N1CCCCC1 | inactive |  |
| CC1=C[C@@H]2[C@H]3[C@@H]4O[C@@](C)(CC[C@H]4O)[C@H]3CC(=O)[C@]23C(=O)N[C@@H](CC(C)C)[C@@H]3[C@@H]1C | inactive |  |
| COc1cc(/C=C/C(=O)O)ccc1O[C@@H]1O[C@H](CO)[C@@H](O)[C@H](O)[C@H]1O[C@@H]1OC[C@](O)(CO)[C@H]1O | inactive |  |
| C=C1C(OC(C)=O)[C@@]23CCC4[C@](C)(C(=O)O)CCC[C@@]4(C)[C@]2(O)CC[C@H]1C3 (some centres undefined) | inactive |  |
| CCc1cccc2c3c([nH]c12)[C@@](CC)(CC(=O)O)OCC3 | inactive |  |
| COc1ccccc1N1CCN(CCCCNC(=O)c2ccc(-c3cscn3)cc2)CC1 | inactive |  |

system: Zika virus NS2B-NS3 protease (linked construct); test: Primary screen NINDS Rhodamine qHTS for Zika virus inhibitors (AID 1347160); conditions: purified NS2B-NS3 protease, Rhodamine110 substrate fluorescence; series mostly up to 33.1 µM; also: nearly all actives have a fitted effect of over 55% in size
Summary of the method: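 Kinetic fluorescence (Ex 480 nm, Em 540 nm) over 15 min with 1.5 microM Rhodamine110 peptide and 25 nM linked protease.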

| SMILES | Potency |
| --- | --- |
| CCOC(=O)C(CCc1ccccc1)NC1CCCN2CCCC(C(=O)O)N2C1=O (centres undefined) | inactive |
| CC(=O)O[C@H]1[C@H](O[C@H]2CC[C@]34C[C@]35CC[C@]3(C)[C@@H]([C@@]6(C)CC[C@@H](C(C)(C)O)O6)[C@@H](O)C[C@@]3(C)[C@@H]5C[C@H](O[C@@H]3O[C@H](CO)[C@@H](O)[C@H](O)[C@H]3O)[C@H]4C2(C)C)OC[C@@H](OC(C)=O)[C@@H]1O | inactive |
| NC(=O)[C@@H]1CC[C@H](c2ccc(OCc3ccccc3F)cc2)N1 | inactive |
| Cn1cc(CCn2cnc(-c3cnn(C)c3)c2-c2ccc(C#N)cc2)cn1 | inactive |
| CC1(C)CC2C(O)C3=C(CC(C)(O)C2C1)C(=O)OC3 (centres undefined) | inactive |
| CCC1OC(=O)C(C)CC(C)C(=O)/C(C)=C/C(C)C(=O)/C=C/C1(C)O (centres undefined) | inactive |
| CC1(C)CC[C@]2(C(=O)O[C@@H]3O[C@H](CO)[C@@H](O)[C@H](O)[C@H]3O)CC[C@]3(C)C(=CCC4[C@@]5(C)CC[C@H](O[C@@H]6O[C@H](C(=O)O)[C@@H](O[C@@H]7O[C@H](CO)[C@@H](O)[C@H](O)[C@H]7O)[C@H](O)[C@H]6O)C(C)(C)C5CC[C@]43C)C2C1 (some centres undefined) | inactive |
| O=C(C[C@@H]1C(C(=O)O)=CO[C@@H](O[C@@H]2O[C@H](CO)[C@@H](O)[C@H](O)[C@H]2O)/C1=C\CO)OCCc1ccc(O)cc1 | inactive |
| C=C[C@]1(C)C[C@@H](OC(=O)CSC2C[C@H]3CC[C@@H](C2)N3C)[C@]2(C)[C@H](C)CC[C@]3(CCC(=O)[C@H]32)[C@@H](C)[C@@H]1O (some centres undefined) | inactive |
| COC(O)(CC(C)C)C1Oc2cc(C)[nH]c(=O)c2O1 (centres undefined) | inactive |
| O=C(OCC1=CC(Cl)C(O)C(OC(=O)c2ccccc2)C1O)c1ccccc1 (centres undefined) | inactive |
| CC1(C)CC[C@]2(C(=O)OC3OC(CO)C(O)C(O)C3O)CC[C@]3(C)C(=CCC4[C@@]5(C)C[C@@H](O)[C@H](OC6OC(C(=O)O)C(O)C(O)C6O)C(C)(C)C5CC[C@]43C)[C@@H]2C1 (some centres undefined) | inactive |
| COC(=O)C1=COC(OC2OC(CO)C(O)C(O)C2O)C2C(COC(=O)/C=C/c3ccc(O)cc3)C(O)C(O)C12 (centres undefined) | inactive |
| C[C@@H]1O[C@@H](OC(=O)Cc2ccccc2)[C@H](O)[C@H](O)[C@H]1O | inactive |
| O=C(/C=C/c1ccc(O)cc1)OC[C@H]1O[C@H](O[C@@]2(CO)O[C@@H](CO)[C@H](O)[C@H]2O)[C@H](O)[C@@H](O)[C@@H]1O | inactive |
| CCC12CCCN3CCc4c(n(c5ccccc45)C(O)C1)C32 (centres undefined) | inactive |
| CC/C=C\[C@H](O)[C@H](O)C1=C(C)C(=O)[C@]2(O1)C(=O)N[C@@](O)(C(=O)c1ccccc1)[C@@H]2O | inactive |
| CC(=O)/C=C/C1(O)C(C)=CC(=O)CC1(C)C (centres undefined) | inactive |
| CC1(CO)CCCC2(C)C1C(OC(=O)c1ccccc1)CC1C(=O)OCC12O (centres undefined) | inactive |
| CC(=O)NC1C(OC2CCC3(C)C(CCC4(C)C3CC=C3C5CC(C)(C)CCC5(C(=O)O)C(O)CC34C)C2(C)C)OC(CO)C(O)C1O (centres undefined) | inactive |

| SMILES | Potency |
| --- | --- |
| CC(C)=CCc1c(O)cc2oc3cc(C)cc(O)c3c2c1C | inactive |
| CC(=O)OCC1OC(O[C@H]2CC[C@@]3(C)C(CC[C@]4(C)C3CC=C3[C@@H]5CC(C)(C)CC[C@]5(C(=O)O)CC[C@]34C)[C@]2(C)CO)C(O)C(O)C1OC1OC(C)C(O)C(OC2OCC(O)C(O)C2O)C1O (some centres undefined) | inactive |
| COC1OC(=O)C2=C1C1(C)CCCC(C)(C)C1CC2O (centres undefined) | inactive |
| Cc1c(C)c(NCC(=O)N(C)C2CCN(Cc3ccc(C(N)=O)cc3)CC2)c(C)c(C)c1N | inactive |
| O=C(O)Cc1cn([C@@H]2OC[C@@H](O[C@@H]3O[C@H](CO)[C@@H](O)[C@H](O)[C@H]3O)[C@H](O)[C@H]2O[C@@H]2O[C@H](CO)[C@@H](O)[C@H](O)[C@H]2O)c2ccccc12 | inactive |
| CC1=COC(OC2OC(CO)C(O)C(O)C2O)C2C(CO)CC(OC(=O)/C=C/c3ccc(O)cc3)C12 (centres undefined) | inactive |
| COC(=O)C1=CO[C@@H](O[C@@H]2O[C@H](CO)[C@@H](O)[C@H](O)[C@H]2O)[C@@H]2[C@@H](CO)[C@@H](O)C(O)[C@H]12 (some centres undefined) | inactive |
| O=C(C1OC1/C=C/c1ccc2c(c1)OCO2)N1CCCCC1 (centres undefined) | inactive |
| COC(=O)[C@@H](NC(=O)[C@H](CC(C)C)NC(=O)N(Cc1ccccc1)C[C@@H](O)[C@H](Cc1ccccc1)NC(=O)OC(C)(C)C)C(C)C | inactive |
| Cc1oc2nc3c(c(NC(=O)CN4CCCC4=O)c2c1C)CCCC3 | inactive |
| Cc1cc(CO)c(O)c(C(=O)CC2CC(=O)NC(=O)C2)c1 | inactive |
| C=C(C(=O)O)[C@@H]1CC[C@@]2(C)CC[C@@H](O)C(=C)C2C1 (some centres undefined) | inactive |
| COc1cc(/C=C/C(=O)O[C@@H]2C[C@@](O)(C(=O)O)C[C@@H](O)[C@@H]2O)ccc1O | inactive |
| O=C(/C=C/C=C/c1ccc2c(c1)OCO2)N1CCCCC1 | inactive |
| CC1=C[C@@H]2[C@H]3[C@@H]4O[C@@](C)(CC[C@H]4O)[C@H]3CC(=O)[C@]23C(=O)N[C@@H](CC(C)C)[C@@H]3[C@@H]1C | inactive |
| COc1cc(/C=C/C(=O)O)ccc1O[C@@H]1O[C@H](CO)[C@@H](O)[C@H](O)[C@H]1O[C@@H]1OC[C@](O)(CO)[C@H]1O | inactive |
| C=C1C(OC(C)=O)[C@@]23CCC4[C@](C)(C(=O)O)CCC[C@@]4(C)[C@]2(O)CC[C@H]1C3 (some centres undefined) | inactive |
| CCc1cccc2c3c([nH]c12)[C@@](CC)(CC(=O)O)OCC3 | inactive |
| COc1ccccc1N1CCN(CCCCNC(=O)c2ccc(-c3cscn3)cc2)CC1 | inactive |

— PubChem BioAssay (NCATS)
